Results reported in the supplement of paper PMC4723716.
± gives the uncertainty stated by the source. Over roughly 9,900 compounds, “viability index relative to DMSO control” has its median near 1; the lowest 2% begin near 0.85. The sample holds the lowest values, similar compounds and a random draw of the others, so the mix is not that of the screen.

Tested on: Plasmodium falciparum NF54 stage V gametocytes
Assay: viability index relative to DMSO control (fraction); higher = less gametocyte killing
Conditions: 2.5 µM, incubation time: 72 h
How it was run: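 Compound at 2.5 µM was incubated for 72 hr at 37°C under low oxygen with P. falciparum NF54 stage V gametocytes (0.75% gametocytemia, 1.25% hematocrit, 10 µl, serum-free screening medium) in 1,536-well plates. Staining used 3 µl of 2.5 µM MitoTracker Red CMXRos plus 0.13% saponin for one to two hours, and red particles of 20–70 µm2 were counted in one imaged field per well. Each viability index is that count relative to the plate mean of solvent-only wells.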

[1] = library set: Broad Institute DOS
[2] = library set: Broad Institute Blood Stage

| Structure (SMILES) | viability index [1] | viability index [2] |
| --- | --- | --- |
| COc1ccccc1-c1ccc2c(c1)[C@H]1[C@H](CCN1C(=O)C1CCC1)[C@@H](CO)N2 | 0.865 ± 0.097 |  |
| Cc1cccc(S(=O)(=O)N2CC[C@H]3[C@H](CO)Nc4ccc(-c5ccccc5F)cc4[C@H]32)c1 | 1.08 ± 0.023 |  |
| Cc1ccc(S(=O)(=O)Nc2ccc3c(c2)C(=O)N([C@@H](C)CO)C[C@@H](C)[C@@H](CN(C)S(=O)(=O)c2cccs2)OCCCC[C@@H](C)O3)cc1 | 1.13 ± 0.23 |  |
| Cc1ccccc1-c1ccc([C@@H]2[C@@H]3CN(Cc4cocn4)C[C@H]2N3)cc1 | 0.949 ± 0.05 |  |
| COc1ccc(-c2ccc3c(c2)[C@H]2[C@H](CCN2C(=O)c2cccc(F)c2)[C@@H](CO)N3)cc1 | 0.942 ± 0.075 |  |
| C[C@@H]1CN([C@@H](C)CO)C(=O)c2cc(NC(=O)C3CC3)ccc2O[C@H]1CN(C)S(=O)(=O)c1ccccc1 | 0.9821 ± 0.0066 |  |
| Cc1cccc(S(=O)(=O)N2CC[C@@H]3[C@H](CO)Nc4ccc(-c5ccccc5F)cc4[C@@H]32)c1 | 1.06 ± 0.03 |  |
| CC(C)NC(=O)Nc1cccc2c1O[C@H](CN(C)C(=O)Nc1ccccc1)[C@@H](C)CN([C@H](C)CO)C2=O | 0.975 ± 0.13 |  |
| C[C@@H]1CN([C@@H](C)CO)C(=O)c2cccc(NC(=O)Nc3ccccc3)c2O[C@@H]1CN(C)C(=O)Nc1ccccc1 |  | 0.703 ± 0.052 |
| CN1CCN(C(=O)C[C@@H]2CC[C@H]3[C@H](COc4ccc(NC(=O)C5CCOCC5)cc4C(=O)N3C)O2)CC1 | 1.05 ± 0.029 |  |
| CC(C)NC(=O)Nc1cccc2c1O[C@@H](CN(C)C(=O)Nc1ccccc1)[C@H](C)CN([C@H](C)CO)C2=O | 1.05 ± 0.17 |  |
| CC(C)NC(=O)Nc1cccc2c1O[C@H](CN(C)C(=O)Nc1ccccc1)[C@H](C)CN([C@H](C)CO)C2=O | 1.03 ± 0.09 |  |
| CC(C)NC(=O)Nc1cccc2c1O[C@H](CN(C)C(=O)Nc1ccccc1)[C@H](C)CN([C@@H](C)CO)C2=O | 0.692 ± 0.19 |  |
| C/C=C/c1ccc2n(c1=O)C[C@@H]1[C@@H](CO)[C@H](C(=O)NCC)N(Cc3cccc(F)c3)[C@H]21.C/C=C\c1ccc2n(c1=O)C[C@@H]1[C@@H](CO)[C@H](C(=O)NCC)N(Cc3cccc(F)c3)[C@H]21 | 0.99 ± 0.091 |  |
| COc1ccc(S(=O)(=O)N(C)C[C@H]2Oc3c(NC(=O)c4nc5ccccc5s4)cccc3C(=O)N([C@H](C)CO)C[C@H]2C)cc1 | 1.03 ± 0.022 |  |
| Cc1cccc(S(=O)(=O)N2CC[C@@H]3[C@H]2c2cc(-c4ccccc4F)ccc2N[C@@H]3CO)c1 | 0.926 ± 0.08 |  |
| N#Cc1cccc(-c2ccc3c(c2)[C@@H]2[C@@H](CCN2S(=O)(=O)c2ccc(F)cc2)[C@@H](CO)N3)c1 | 0.855 ± 0.011 |  |
| NCC[C@H]1CC[C@@H](NC(=O)Cc2ccncc2)[C@H](CO)O1 | 1.091 ± 0.0072 |  |
| N#Cc1cccc(-c2ccc3c(c2)[C@H]2[C@H](CCN2S(=O)(=O)c2ccc(F)cc2)[C@H](CO)N3)c1 | 1.09 ± 0.017 |  |

| Structure (SMILES) | viability index [1] | viability index [2] |
| --- | --- | --- |
| CCS(=O)(=O)Nc1ccc2c(c1)C(=O)N(C)[C@H]1CC[C@H](CC(=O)NCCCN3CCOCC3)O[C@@H]1CO2 | 1.03 ± 0.07 |  |
| N#Cc1cccc(-c2ccc3c(c2)[C@@H]2[C@@H](CCN2S(=O)(=O)c2ccc(F)cc2)[C@H](CO)N3)c1 | 0.844 ± 0.062 |  |
| CC(C)NC(=O)Nc1cccc2c1O[C@H](CN(C)C(=O)Nc1ccccc1)[C@@H](C)CN([C@@H](C)CO)C2=O | 1.09 ± 0.07 |  |
| COc1ccc(S(=O)(=O)Nc2ccc3c(c2)C(=O)N([C@H](C)CO)C[C@H](C)[C@@H](CN(C)Cc2ccc(C(F)(F)F)cc2)OCCCC[C@H](C)O3)cc1 | 1.07 ± 0.051 |  |
| N#Cc1ccc(-c2ccc3c(c2)[C@H]2[C@H](CCN2C(=O)C2CCCCC2)[C@H](CO)N3)cc1 | 1.11 ± 0.057 |  |
| COc1ccccc1-c1ccc2c(c1)[C@H]1[C@H](CCN1S(=O)(=O)c1ccc(C)cc1)[C@@H](CO)N2 | 0.811 ± 0.098 |  |
| CC(C)NC(=O)Nc1cccc2c1O[C@@H](CN(C)C(=O)Nc1ccccc1)[C@@H](C)CN([C@@H](C)CO)C2=O | 1.04 ± 0.011 |  |
| COc1ccccc1-c1ccc2c(c1)[C@@H]1[C@@H](CCN1C(=O)C1CCC1)[C@H](CO)N2 | 0.655 ± 0.025 |  |
| C[C@@H]1CN([C@@H](C)CO)C(=O)c2cccc(NC(=O)Nc3ccccc3)c2O[C@@H]1CN(C)C(=O)Nc1ccc(F)cc1 |  | 0.727 ± 0.041 |
| COc1ccccc1-c1ccc2c(c1)[C@@H]1[C@@H](CCN1S(=O)(=O)c1ccc(C)cc1)[C@H](CO)N2 | 0.836 ± 0.028 |  |
| COc1ccc(-c2ccc3c(c2)[C@@H]2[C@@H](CCN2C(=O)c2cccc(F)c2)[C@H](CO)N3)cc1 | 0.848 ± 0.042 |  |
| CNC(=O)C[C@@H]1CC[C@@H]2[C@H](COC[C@@H](O)CN2Cc2ccccc2F)O1 | 1.08 ± 0.086 |  |
| Cc1cccc(S(=O)(=O)N2CC[C@@H]3[C@@H](CO)Nc4ccc(-c5ccccc5F)cc4[C@@H]32)c1 | 1.18 ± 0.029 |  |
| COc1ccc(S(=O)(=O)N(C)C[C@@H]2Oc3c(NC(=O)c4nc5ccccc5s4)cccc3C(=O)N([C@@H](C)CO)C[C@H]2C)cc1 | 0.979 ± 0.043 |  |
| COc1ccc(S(=O)(=O)N(C)C[C@H]2Oc3c(NC(=O)Nc4cccc5ccccc45)cccc3C(=O)N([C@@H](C)CO)C[C@H]2C)cc1 |  | 0.767 ± 0.035 |
| CC(C)NC(=O)Nc1cccc2c1O[C@@H](CN(C)C(=O)Nc1ccccc1)[C@@H](C)CN([C@H](C)CO)C2=O | 1.1 ± 0.11 |  |
| COc1ccc(-c2ccc3c(c2)[C@@H]2[C@@H](CCN2C(=O)c2cccc(F)c2)[C@@H](CO)N3)cc1 | 0.996 ± 0.08 |  |
| C[C@@H]1CN([C@H](C)CO)C(=O)CCCn2cc(nn2)CO[C@H]1CN(C)C(=O)Nc1cccc2ccccc12 | 0.99 ± 0.023 |  |
